# KDM4E inh = blocks human JMJD2E demethylase activity; B2RXH2; JMJD2E catalytic domain, FDH-coupled NADH fluorescence (FDH is formaldehyde dehydrogenase); Potency, µM (highest dose often 57.1 µM), without a hit: at the highest dose activity change, negative = inhibition, actives largely listed as inhibitors; actives 1.6% (n = 230,000); active = well fitted inhibition curve with a large enough effect, not every such curve was filed as active; inconclusive = small, poorly fitted or top-dose-only effect, or another doubt; inactive = no such curve, though single readings can be large or run the other way;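 also: potency is read from the fitted curve at half-maximal effect; 0% = wells with enzyme and -100% = buffer wells without enzyme; nearly all actives have a fitted effect of over 50% in size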
# Target sequence (B2RXH2 1-337 limits assumed): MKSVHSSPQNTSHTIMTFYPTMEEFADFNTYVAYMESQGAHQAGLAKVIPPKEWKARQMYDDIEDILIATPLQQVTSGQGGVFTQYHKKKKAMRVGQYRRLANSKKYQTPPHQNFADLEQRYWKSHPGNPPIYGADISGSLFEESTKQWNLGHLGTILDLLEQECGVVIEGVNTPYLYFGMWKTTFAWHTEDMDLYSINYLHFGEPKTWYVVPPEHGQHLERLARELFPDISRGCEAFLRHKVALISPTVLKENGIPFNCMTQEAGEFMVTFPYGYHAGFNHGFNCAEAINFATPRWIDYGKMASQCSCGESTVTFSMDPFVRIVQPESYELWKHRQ
# Sfp inh = inhibitors of Bacillus subtilis Sfp phosphopantetheinyl transferase; Potency, µM, for the others: largest response in the series, negative = inhibition, usual class: inhibitors; actives 3.5% (n = 310,000); Biochemical Sfp PPTase activity, qHTS;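 also: the enzyme is Sfp with the accession as filed and its product quenches rhodamine fluorescence; potency is read from the fitted curve at half-maximal effect; 0% = enzyme reaction without inhibitor and -100% = no enzyme wells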
#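 Fluorescence-quenching assay with 15 nM Sfp, 5 uM rhodamine-CoA and 12.5 uM BHQ-2-labelled ybbR peptide in pH 7.6 Hepes/MgCl2 buffer. Enzyme was pre-incubated with compound for 15 min at room temperature. Rate was taken from the 30-min fluorescence change (525/598 nm).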
# NPSR antag = antagonists of human neuropeptide S receptor cAMP signaling; Q6W5P4; CHO-NPSR cells, cAMP TR-FRET, antagonist mode; Potency, µM (highest dose often 38.3 µM), without a hit: at the top dose activity change, negative = inhibition, usual class: inhibitors; actives 1% (n = 220,000); AID 1461; also: potency is read from the fitted curve at half-maximal effect; nearly all actives have a fitted effect of over 50% in size
# ALDH1A1 inh = ALDH1A1 (human) enzyme inhibition; Purified ALDH1A1, NADH fluorescence, propionaldehyde substrate; Potency, µM (series often up to 75.3 µM), inactives show at the top dose activity, negative = inhibition, most hits filed as inhibitors; P00352; actives 7.3% (n = 220,000); AID 1030; active = well fitted inhibition curve with a large enough effect, not every such curve was filed as active; inconclusive = small, poorly fitted or top-dose-only effect, or another doubt; inactive = no such curve, though single readings can be large or run the other way;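 also: potency is read from the fitted curve at half-maximal effect; plate controls were no enzyme wells and a reference inhibitor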
# Coupling enz = counter-screen for Giardia aldolase inhibitors: coupling enzyme system; coupling enzyme system counterscreen, AmpLite Red fluorescence; activity change, negative = inhibition, % at 58.2 µM, hits read low; actives 0.67% (n = 290,000); AID 2472; in the data active = activity change below about -30%
#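 Coupling enzymes only (glyceraldehyde-3-phosphate) + compound, at 57.5 uM final, 10 min RT; add substrate/coupling/AmpLite Red mix, 20 min RT; fluorescence ex 525/em 598 nm. Actives flag coupling-system interference.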
# GoLoco inh red = inhibitors of human Gai1-RGS12 GoLoco interaction (red fluorophore). Potency, µM (doses to about 61.6 µM), inactives show at the top dose activity, negative = inhibition, hits mostly inhibitors. Gai1:RGS12 GoLoco peptide FP, rhodamine, 10 min. actives 0.44% (n = 230,000). P63096; active = well fitted inhibition curve with a large enough effect, not every such curve was filed as active; inactive = no such curve, though single readings can be large or run the other way; also: potency is read from the fitted curve at half-maximal effect; nearly all actives have a fitted effect of over 30% in size
# * = called active by the depositor; ? = inconclusive; . = no result given; [ ] = remark or other dose. Shown are actives, neighbours in structure and some others; about 8.5% of the full set was active somewhere. Unless noted, calls follow the shape of the dose curve; as a rule, active = well fitted curve in the direction sought with a large enough effect; inconclusive = small, poorly fitted or top-dose-only effect, or another doubt; inactive = no such curve, though single readings can be large; an effect the other way counts as inactive or inconclusive. Unless noted, % is scaled to controls: 0 for no effect and ±100 for the full control effect.
SMILES,KDM4E inh,Sfp inh,NPSR antag,ALDH1A1 inh,Coupling enz,GoLoco inh red
Cc1ccc(N2C(=O)CC(Sc3ccccc3C(=O)O)C2=O)cc1 (configuration not stated),6%,?,15%,0.71µM*,4,-7%
Cc1ccc(/C=C/c2nc3sc(C(=O)O)c(C)c3c(=O)[nH]2)cc1[N+](=O)[O-],.,79µM*,.,.,4,.
O=C(O)/C=C/c1cn(-c2ccccc2)nc1-c1ccc(-c2ccc([N+](=O)[O-])cc2)o1,-3%,25µM*,59%,.,4,1%
O=C(NCc1cccc(Cl)c1)c1cccnc1,-3%,-6%,21%[46.1 µM],3%,3,-5%
O=C(CCN1CCN(c2ccccc2)CC1)c1ccc(Br)cc1,.,-5%,.,.,1,.
C/C(=N\Nc1nccnc1Cl)c1ccc(O)cc1,.,?,.,.,-1,.
Cc1ccc[n+](-c2nc([O-])sc2C=O)c1,-11%,3%,9%,-3%,-13,4%
CCNC(=O)Nc1ccc(OC)cc1OC,3%,-1%,7%,8%,0,7%
O=C(CSc1nnnn1C1CCCC1)c1ccc2c(c1)OCCO2,-6%,-8%,-12%[46.1 µM],3.2µM*,-1,-3%
Cc1cc(NC(=O)COC(=O)[C@@H](NS(=O)(=O)c2ccc(Br)cc2)C(C)C)no1,-4%,8%,-14%,.,3,12%
Cc1onc(-c2ccccc2Cl)c1C(=O)N1CCN(C(=O)c2ccco2)CC1,-3%,9%,-20%[46.1 µM],22µM*,4,4%
Cc1c(N=C2NN=C(c3ccc(Cl)cc3)CS2)c(=O)n(-c2ccccc2)n1C,-4%,50µM*,-29%,18µM*,2,5%
O=c1cc(/C=C/c2ccccc2)oc2ccccc12,?,?,5µM*,?,-1,8%
COc1ccc(O)c(-c2[nH]ncc2C(=O)c2ccccc2)c1,-4%,18%,-12%[46.1 µM],7.9µM*,-11,7%
CCOc1ccc2oc(C(=O)NCC(C)(C)CN(C)C)c(C)c2c1,?,6%,7%,?,0,9%
CNc1cccccc1=S,25µM*,2%,?,10µM*,6,-32%
Cc1cc2nsnc2c(S(=O)(=O)N2CCN(C)CC2)c1C,.,6%,.,.,1,.
CCn1c(=O)cc(C(F)(F)F)[nH]c1=S,?,79µM*,4%,?,0,8%
Cc1ccc(-c2noc(CN3CCCCC3)n2)cc1,-9%,11%,-12%[46.1 µM],6%,4,-5%
CC1COC(C)(CC(=O)NN2C(=O)c3ccccc3C2=O)O1 (configuration not stated),-6%,12%,-5%,-8%,2,-1%
COc1ccc(-n2c(N)c(C(=O)NCC3CCCO3)c3nc4ccccc4nc32)c(OC)c1 (configuration not stated),?,-7%,?,?,-30*,10%
O=C(c1ccc([N+](=O)[O-])cc1[N+](=O)[O-])n1cnc2ccccc21,1%,79µM*,-1%,?,-20,3%
O=[N+]([O-])c1ccc(S(=O)(=O)Cc2ccccc2)c2nonc12,.,.,.,1.8µM*,.,-15%[14.2 µM]
CCCOc1ccc(CC(=O)NNC(=S)Nc2ccccc2)cc1Br,-6%,9%,-6%[46.1 µM],18µM*,2,11%
COc1ncc2nc(-c3cc(F)cc(F)c3)c(=O)n(C)c2n1,.,25%,.,-3%,-2,5%
